Experimental data as given in publication PMC5515408, “Sequence-specific DNA binding by MYC/MAX to low-affinity non-E-box motifs”.
In all, about 4,500 sequences were measured (“log2 normalized fluorescence”: median about -0.34, highest 2% from about 3.3 on). Only a selection was taken, and the highest values are over-represented in it overall.

These sequences were tested against MAX:MAX (p21) (human, UniProt P61244-2 1-151) (assay: protein-binding microarray (anti-MAX antibody); PBM: 15 mM Tris-HCl pH 7.5, 100 mM KCl, 0.075% NP40, 7.5 mM beta-mercaptoethanol, 375 ng/ul BSA, 8 ng/ul poly(dA-dT):(dA-dT), 550 ng complex, 60 min, room tempe; high values mean tight binding). Conditions: protein: recombinant; tags: 6xHis; chain copies: 2; label: 3' end of printed strand (linker) attached to glass slide; dsDNA, one strand shown.
MAX:MAX (p21), sequence (P61244 other isoform, or with tags, fused parts or gaps): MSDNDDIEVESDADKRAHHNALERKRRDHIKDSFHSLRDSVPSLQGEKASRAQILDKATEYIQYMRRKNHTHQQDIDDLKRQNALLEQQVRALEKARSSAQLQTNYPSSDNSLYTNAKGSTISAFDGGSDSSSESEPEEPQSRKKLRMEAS
Method in brief: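 A custom Agilent glass array held ~5000 unique 12-nt sequences in triplicate spots, made double-stranded by primer extension. His-tagged human MYC:MAX or MAX:MAX dimers (550 ng, produced in E. coli) were applied for 60 min at room temperature in Tris-KCl buffer, pH 7.5, with NP40, BSA and poly(dA-dT) competitor. Anti-MAX and secondary antibodies detected bound protein, with scanning at 543 nm, and binding is given as log2 normalized fluorescence.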

Sequence	binding signal
CCGGCTGACTCAAGGTATTAATAGCTAAGATTACTATATCGACG	0.208 log2 normalized fluorescence
CCGGCTGAGACCCTGTATTAATAGCTAAGATTACTATATCGACG	-0.583 log2 normalized fluorescence
CCGGCTGACTAGGCGTATTAATAGCTAAGATTACTATATCGACG	-0.638 log2 normalized fluorescence
CCGGCTGACCTGTGGTATTAATAGCTAAGATTACTATATCGACG	0.594 log2 normalized fluorescence
CCGGCTGATGTTGAGTATTAATAGCTAAGATTACTATATCGACG	-0.163 log2 normalized fluorescence
CCGGCTGAACCCTGGTATTAATAGCTAAGATTACTATATCGACG	-0.595 log2 normalized fluorescence
CCGGCTTAATCGTGGTATTAATAGCTAAGATTACTATATCGACG	1.43 log2 normalized fluorescence
CCGGCTGACGTATCGTATTAATAGCTAAGATTACTATATCGACG	-0.167 log2 normalized fluorescence
CCGGCGGACACGTGCTATTAATAGCTAAGATTACTATATCGACG	3.15 log2 normalized fluorescence
CCGGCGTACACGTGGTATTAATAGCTAAGATTACTATATCGACG	3.3 log2 normalized fluorescence
CCGGCTGCCACGTGATATTAATAGCTAAGATTACTATATCGACG	3.13 log2 normalized fluorescence
CCGGCTGGTACGTGGTCTTAATAGCTAAGATTACTATATCGACG	1.03 log2 normalized fluorescence
CCGGCTGGCACGTCGGATTAATAGCTAAGATTACTATATCGACG	1.33 log2 normalized fluorescence
CCGGCTGATGGGTAGTATTAATAGCTAAGATTACTATATCGACG	-0.121 log2 normalized fluorescence
CCGGCATAGTATACAATTTAATAGCTAAGATTACTATATCGACG	0.0214 log2 normalized fluorescence
CCGGCTCAGACGTGGTATTAATAGCTAAGATTACTATATCGACG	1.39 log2 normalized fluorescence
CCGGCTGACACGTGCGGTTAATAGCTAAGATTACTATATCGACG	3.31 log2 normalized fluorescence
CCGGCTGAGGAGGCGTATTAATAGCTAAGATTACTATATCGACG	-0.734 log2 normalized fluorescence
CCGGCTGACGCAGGGTATTAATAGCTAAGATTACTATATCGACG	-0.104 log2 normalized fluorescence
CCGGCTGACACGTGCTTTTAATAGCTAAGATTACTATATCGACG	3.34 log2 normalized fluorescence
CCGGCTGATGCCGCGTATTAATAGCTAAGATTACTATATCGACG	0.00246 log2 normalized fluorescence
CCGGCGGACACGTGTGATTAATAGCTAAGATTACTATATCGACG	3.15 log2 normalized fluorescence

Sequence	binding signal
CCGGCAGACACGTGGTATTAATAGCTAAGATTACTATATCGACG	3.08 log2 normalized fluorescence
CCGGCGTGCACGTGGTATTAATAGCTAAGATTACTATATCGACG	3.47 log2 normalized fluorescence
CCGGCTGATCATATGTATTAATAGCTAAGATTACTATATCGACG	1.98 log2 normalized fluorescence
CCGGCTTTCACGTGGTATTAATAGCTAAGATTACTATATCGACG	3.41 log2 normalized fluorescence
CCGGCTGATGCCCTGTATTAATAGCTAAGATTACTATATCGACG	-0.309 log2 normalized fluorescence
CCGGCTGACGTGTGGTTTTAATAGCTAAGATTACTATATCGACG	1.65 log2 normalized fluorescence
CCGGCTCTTACGTGGTATTAATAGCTAAGATTACTATATCGACG	0.802 log2 normalized fluorescence
CCGGCCGTCACGTGGTATTAATAGCTAAGATTACTATATCGACG	3.18 log2 normalized fluorescence
CCGGCAGACACGTGTTATTAATAGCTAAGATTACTATATCGACG	3.42 log2 normalized fluorescence
CCGGCTGAAGGCACGTATTAATAGCTAAGATTACTATATCGACG	0.169 log2 normalized fluorescence
CCGGCTTAAACGTGTTATTAATAGCTAAGATTACTATATCGACG	2.7 log2 normalized fluorescence
CCGGCTGACCCAAGGTATTAATAGCTAAGATTACTATATCGACG	-0.0673 log2 normalized fluorescence
CCGGCAAACACGTGGTATTAATAGCTAAGATTACTATATCGACG	3.01 log2 normalized fluorescence
CCGGCTGGCACGTGGGATTAATAGCTAAGATTACTATATCGACG	3.64 log2 normalized fluorescence
CCGGCTGACCTGCTGTATTAATAGCTAAGATTACTATATCGACG	0.214 log2 normalized fluorescence
CCGGCCGCGACGTGGTATTAATAGCTAAGATTACTATATCGACG	2.79 log2 normalized fluorescence
CCGGCTGACACGTGACTTTAATAGCTAAGATTACTATATCGACG	3.21 log2 normalized fluorescence
CCGGCTGACACATGGTTTTAATAGCTAAGATTACTATATCGACG	3.37 log2 normalized fluorescence
CCGGCTGACACGTGCGATTAATAGCTAAGATTACTATATCGACG	3.02 log2 normalized fluorescence
CCGGCGACCACGTGGTATTAATAGCTAAGATTACTATATCGACG	3.3 log2 normalized fluorescence
CCGGCCCCCACGTGGTATTAATAGCTAAGATTACTATATCGACG	3.4 log2 normalized fluorescence
CCGGCAACCACGTGGTATTAATAGCTAAGATTACTATATCGACG	3.15 log2 normalized fluorescence

Sequence	binding signal
CCGGCTCGCACGTGGAATTAATAGCTAAGATTACTATATCGACG	3.31 log2 normalized fluorescence
CCGGCGGACGCGTGGTATTAATAGCTAAGATTACTATATCGACG	3.14 log2 normalized fluorescence
CCGGCTGATCACGTGTATTAATAGCTAAGATTACTATATCGACG	3.48 log2 normalized fluorescence
CCGGCTAACACGTGGTATTAATAGCTAAGATTACTATATCGACG	3.45 log2 normalized fluorescence
CCGGCTGAAGAACCGTATTAATAGCTAAGATTACTATATCGACG	-0.66 log2 normalized fluorescence
CCGGCTGAATGTCTGTATTAATAGCTAAGATTACTATATCGACG	0.29 log2 normalized fluorescence
CCGGCTGACACACGTTATTAATAGCTAAGATTACTATATCGACG	2.37 log2 normalized fluorescence
CCGGCTGAGGCGTCGTATTAATAGCTAAGATTACTATATCGACG	-0.641 log2 normalized fluorescence
CCGGCTGACTCGCTGTATTAATAGCTAAGATTACTATATCGACG	0.114 log2 normalized fluorescence
CCGGCTTACACGTGGTGTTAATAGCTAAGATTACTATATCGACG	3.07 log2 normalized fluorescence
CCGGCTGATATTGCGTATTAATAGCTAAGATTACTATATCGACG	-0.611 log2 normalized fluorescence
CCGGCTGAGCATCTGTATTAATAGCTAAGATTACTATATCGACG	0.186 log2 normalized fluorescence
CCGGCTGAATAAGCGTATTAATAGCTAAGATTACTATATCGACG	-0.651 log2 normalized fluorescence
CCGGCTCACACCTCGTATTAATAGCTAAGATTACTATATCGACG	2.28 log2 normalized fluorescence
CCGGCTGACCGCGCGTATTAATAGCTAAGATTACTATATCGACG	1.24 log2 normalized fluorescence
CCGGCCGACACGTGGAATTAATAGCTAAGATTACTATATCGACG	3.32 log2 normalized fluorescence
CCGGCCGACGCGTGGTATTAATAGCTAAGATTACTATATCGACG	3.33 log2 normalized fluorescence
CCGGCTGATGCTGAGTATTAATAGCTAAGATTACTATATCGACG	0.00915 log2 normalized fluorescence
CCGGCCGGCACGTGGTATTAATAGCTAAGATTACTATATCGACG	3.27 log2 normalized fluorescence
CCGGCTGACACGTGCCGTTAATAGCTAAGATTACTATATCGACG	3.41 log2 normalized fluorescence
CCGGCTGACACGTGACATTAATAGCTAAGATTACTATATCGACG	3.44 log2 normalized fluorescence
CCGGCTGATCTCACGTATTAATAGCTAAGATTACTATATCGACG	-0.038 log2 normalized fluorescence

Sequence	binding signal
CCGGCCTCCACGTGGTATTAATAGCTAAGATTACTATATCGACG	2.94 log2 normalized fluorescence
CCGGCCGACACCTGTTATTAATAGCTAAGATTACTATATCGACG	2.63 log2 normalized fluorescence
CCGGCCGCCACGTGGTCTTAATAGCTAAGATTACTATATCGACG	3.44 log2 normalized fluorescence
CCGGCTGGCACGAGGTTTTAATAGCTAAGATTACTATATCGACG	3.28 log2 normalized fluorescence
CCGGCTGAACCGGCGTATTAATAGCTAAGATTACTATATCGACG	-0.299 log2 normalized fluorescence
CCGGCTGACACGTGTGGTTAATAGCTAAGATTACTATATCGACG	3.39 log2 normalized fluorescence
CCGGCTGCCACGCGGAATTAATAGCTAAGATTACTATATCGACG	3.15 log2 normalized fluorescence
CCGGCTGATACGCCGTATTAATAGCTAAGATTACTATATCGACG	-0.497 log2 normalized fluorescence
CCGGCGCGCACGTGGTATTAATAGCTAAGATTACTATATCGACG	3.39 log2 normalized fluorescence
CCGGCTGACCATCTGTATTAATAGCTAAGATTACTATATCGACG	1.1 log2 normalized fluorescence
CCGGCTGACACGTTGGATTAATAGCTAAGATTACTATATCGACG	3.03 log2 normalized fluorescence
CCGGCTGACACGTGACGTTAATAGCTAAGATTACTATATCGACG	3.23 log2 normalized fluorescence
CCGGCTCCGACGTGGTATTAATAGCTAAGATTACTATATCGACG	2.2 log2 normalized fluorescence
CCGGCTGACACGTGTTGTTAATAGCTAAGATTACTATATCGACG	3.32 log2 normalized fluorescence
CCGGCTGACGCCGTGTATTAATAGCTAAGATTACTATATCGACG	0.693 log2 normalized fluorescence
CCGGCTGAAAGATGGTATTAATAGCTAAGATTACTATATCGACG	-0.31 log2 normalized fluorescence
CCGGCTGACATGAGGTATTAATAGCTAAGATTACTATATCGACG	2.52 log2 normalized fluorescence
CCGGCTGAGGGTGCGTATTAATAGCTAAGATTACTATATCGACG	0.326 log2 normalized fluorescence
CCGGCCGACATGTGGTATTAATAGCTAAGATTACTATATCGACG	3.18 log2 normalized fluorescence
CCGGCTGAGGCGGTGTATTAATAGCTAAGATTACTATATCGACG	-0.63 log2 normalized fluorescence
CCGGCTGCCACGTGCGATTAATAGCTAAGATTACTATATCGACG	3.47 log2 normalized fluorescence
CCGGCGGACACGCGGTATTAATAGCTAAGATTACTATATCGACG	3.26 log2 normalized fluorescence

Sequence	binding signal
CCGGCCGACACGGCGTATTAATAGCTAAGATTACTATATCGACG	0.94 log2 normalized fluorescence
CCGGCTGACACGTGAGCTTAATAGCTAAGATTACTATATCGACG	3.09 log2 normalized fluorescence
CCGGCAGACACGATGTATTAATAGCTAAGATTACTATATCGACG	3.02 log2 normalized fluorescence
CCGGCTGACAGAACGTATTAATAGCTAAGATTACTATATCGACG	-0.288 log2 normalized fluorescence
CCGGCAAACACGTTGTATTAATAGCTAAGATTACTATATCGACG	3.31 log2 normalized fluorescence
CCGGCTGCCCCGTGGTATTAATAGCTAAGATTACTATATCGACG	2.88 log2 normalized fluorescence
CCGGCTGATTCTCAGTATTAATAGCTAAGATTACTATATCGACG	-0.684 log2 normalized fluorescence
CCGGCTGAGTTGAGGTATTAATAGCTAAGATTACTATATCGACG	-0.631 log2 normalized fluorescence
CCGGCCGGCACGTGGTGTTAATAGCTAAGATTACTATATCGACG	3.21 log2 normalized fluorescence
CCGGCTGAACGCAAGTATTAATAGCTAAGATTACTATATCGACG	0.234 log2 normalized fluorescence
CCGGCGAACATGTGGTATTAATAGCTAAGATTACTATATCGACG	3.2 log2 normalized fluorescence
CCGGCTGACCCAGTGTATTAATAGCTAAGATTACTATATCGACG	-0.0826 log2 normalized fluorescence
CCGGCTGTGACGTGGTATTAATAGCTAAGATTACTATATCGACG	1.45 log2 normalized fluorescence
CCGGCTCACACGTGGGCTTAATAGCTAAGATTACTATATCGACG	3.27 log2 normalized fluorescence
CCGGCTGACACGTGGGATTAATAGCTAAGATTACTATATCGACG	3.16 log2 normalized fluorescence
CCGGCTGACACGTGGACTTAATAGCTAAGATTACTATATCGACG	3.07 log2 normalized fluorescence
CCGGCTGAACTCATGTATTAATAGCTAAGATTACTATATCGACG	1.71 log2 normalized fluorescence
CCGGCTGACACGGTATATTAATAGCTAAGATTACTATATCGACG	1.17 log2 normalized fluorescence
CCGGCCCTCACGTGGTATTAATAGCTAAGATTACTATATCGACG	3.26 log2 normalized fluorescence
